Results: PubChem BioAssay (NCI)
The panel holds about 83,000 compounds, 20% with a hit somewhere; the sample as a whole holds those more often.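 Interpretation: 100, growth as untreated; towards 0, rising growth inhibition; 0, no net growth; 0 to -100, cell death. Compounds scoring below 10 were considered active.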 Calls of active or inactive are those of the source.

Experiments:
Test in all cases: NCI-60 one-dose screen, 48 h (100 = growth as untreated, 0 = no growth, -100 = all killed)
Settings in all cases: 10 µM unless noted
SR leukemia = tested on: SR leukemia
RPMI-8226 leukemia = tested on: RPMI-8226 leukemia
OVCAR-8 ovarian = tested on: OVCAR-8 ovarian
OVCAR-5 ovarian = tested on: OVCAR-5 ovarian
OVCAR-4 ovarian = tested on: OVCAR-4 ovarian
SK-OV-3 ovarian = tested on: SK-OV-3 ovarian
IGROV1 ovarian = tested on: IGROV1 ovarian
OVCAR-3 ovarian = tested on: OVCAR-3 ovarian
HS 578T breast = tested on: HS 578T breast
NCI/ADR-RES ovarian = tested on: NCI/ADR-RES ovarian

Measured: growth

O=C1Nc2ccccc2/C1=C/c1cn(CC(O)Cn2cc(/C=C3\C(=O)Nc4ccccc43)c3ccccc32)c2ccccc12 (stereo not given)
active: SR leukemia -2.94% | RPMI-8226 leukemia -41.7% | OVCAR-8 ovarian 1.35% | OVCAR-5 ovarian -34.2% | OVCAR-4 ovarian -51.7% | SK-OV-3 ovarian -38.2% | IGROV1 ovarian -67.4% | OVCAR-3 ovarian -85.1% | HS 578T breast -22.3%
inactive: NCI/ADR-RES ovarian 31.8%

C/C=C/C/C=C/[C@H](C)C[C@H](O)[C@@H]1C[C@@H]2O[C@H]2/C=C/[C@H](O)[C@@H](O)/C=C/C[C@H](C)CC(=O)O1
inactive: SR leukemia 69.9% | RPMI-8226 leukemia 42.8% | OVCAR-8 ovarian 63.7% | OVCAR-5 ovarian 93.4% | OVCAR-4 ovarian 88.9% | SK-OV-3 ovarian 102% | IGROV1 ovarian 78.9% | OVCAR-3 ovarian 84.9% | HS 578T breast 11% | NCI/ADR-RES ovarian 71.6%

CCOC(=O)c1c(C)oc2ncnc(Nc3ccc(NC(=O)Nc4cccc(Cl)c4)cc3)c12
inactive: SR leukemia 53.6% | RPMI-8226 leukemia 46.1% | OVCAR-8 ovarian 50.2% | OVCAR-5 ovarian 122% | OVCAR-4 ovarian 73.7% | SK-OV-3 ovarian 93.3% | IGROV1 ovarian 78.4% | OVCAR-3 ovarian 80.9% | HS 578T breast 80.6% | NCI/ADR-RES ovarian 43.8%

O=C(O)CC1Cc2ccccc2C1C(=O)O (stereo not given)
inactive: RPMI-8226 leukemia 110% | OVCAR-8 ovarian 101% | OVCAR-5 ovarian 108% | OVCAR-4 ovarian 113% | SK-OV-3 ovarian 102% | IGROV1 ovarian 110% | OVCAR-3 ovarian 102% | HS 578T breast 104% | NCI/ADR-RES ovarian 99.5%
active: SR leukemia -8.39%

C[C@H]1C[C@@H](n2cnc3c(N)nccc32)[C@H](O)[C@@H]1O
inactive: RPMI-8226 leukemia 117% | OVCAR-8 ovarian 99% | OVCAR-5 ovarian 103% | OVCAR-4 ovarian 110% | SK-OV-3 ovarian 117% | IGROV1 ovarian 560% | OVCAR-3 ovarian 120% | HS 578T breast 109% | NCI/ADR-RES ovarian 128%
active: SR leukemia -54.1%

CCCCCc1ccnc(CC(=O)c2ccc(OC)cc2)c1
inactive: SR leukemia 91.5% | RPMI-8226 leukemia 76.7% | OVCAR-8 ovarian 86.1% | OVCAR-5 ovarian 89.7% | OVCAR-4 ovarian 76.5% | SK-OV-3 ovarian 92.5% | IGROV1 ovarian 108% | OVCAR-3 ovarian 93.7% | HS 578T breast 107% | NCI/ADR-RES ovarian 108%

Cc1ccc(NC(=O)CCl)cc1Cl
inactive: SR leukemia 51.9% | RPMI-8226 leukemia 91% | OVCAR-8 ovarian 92.9% | OVCAR-5 ovarian 108% | OVCAR-4 ovarian 89.2% | SK-OV-3 ovarian 102% | IGROV1 ovarian 63.8% | OVCAR-3 ovarian 114% | HS 578T breast 93.8% | NCI/ADR-RES ovarian 107%

Brc1c(-c2ccncc2)nc2n1CCS2
inactive: SR leukemia 52.9% | RPMI-8226 leukemia 60.2% | OVCAR-8 ovarian 94.6% | OVCAR-5 ovarian 102% | OVCAR-4 ovarian 109% | SK-OV-3 ovarian 116% | OVCAR-3 ovarian 97.6% | HS 578T breast 117% | NCI/ADR-RES ovarian 107%
active: IGROV1 ovarian 0.69%

O=C(O)c1occ(Cl)c1Cl
inactive: SR leukemia 92.7% | RPMI-8226 leukemia 100% | OVCAR-8 ovarian 107% | OVCAR-5 ovarian 96.5% | OVCAR-4 ovarian 115% | SK-OV-3 ovarian 109% | IGROV1 ovarian 120% | OVCAR-3 ovarian 118% | HS 578T breast 115% | NCI/ADR-RES ovarian 111%

Cc1cc2c(-c3nc4ccccc4[nH]3)c(O)c(O)cc2c(O)c1-c1c(C)cc2c(-c3nc4ccccc4[nH]3)c(O)c(O)cc2c1O
active: SR leukemia 6% | RPMI-8226 leukemia 9.72% | OVCAR-8 ovarian -6.85% | OVCAR-4 ovarian 6.83% | SK-OV-3 ovarian -35.6% | HS 578T breast 4.85% | NCI/ADR-RES ovarian -12.6%
inactive: OVCAR-5 ovarian 26.2% | IGROV1 ovarian 12.7% | OVCAR-3 ovarian 20.6%

COc1ccc2oc(=O)cc(CN3C(=O)S/C(=C\c4ccc(Cl)cc4)C3=O)c2c1
inactive: SR leukemia 71.8% | RPMI-8226 leukemia 73.1% | OVCAR-8 ovarian 100% | OVCAR-5 ovarian 97.3% | OVCAR-4 ovarian 91.7% | SK-OV-3 ovarian 113% | IGROV1 ovarian 102% | OVCAR-3 ovarian 89.1% | HS 578T breast 108% | NCI/ADR-RES ovarian 94.6%

COc1cc2c(c3c1c(=O)c1cccc(F)c1n3C)C=CC(C)(C)O2
inactive: SR leukemia 48.8% | RPMI-8226 leukemia 64.7% | OVCAR-8 ovarian 85.2% | OVCAR-5 ovarian 101% | OVCAR-4 ovarian 101% | SK-OV-3 ovarian 110% | IGROV1 ovarian 75.4% | OVCAR-3 ovarian 117% | HS 578T breast 101% | NCI/ADR-RES ovarian 83.9%

COc1cc2ncnc(-n3ncc4cc(NC(=O)Nc5ccccc5)ccc43)c2cc1OC
active: OVCAR-4 ovarian 7.2% | SK-OV-3 ovarian 3.75% | IGROV1 ovarian 5.95% | HS 578T breast -18.9%
inactive: SR leukemia 26.6% | RPMI-8226 leukemia 15.6% | OVCAR-8 ovarian 50.1% | OVCAR-5 ovarian 24.7% | OVCAR-3 ovarian 36.1% | NCI/ADR-RES ovarian 39.2%

CC(CCN1CCN(CCC(C)CC(C)(C)C)C1CC(C)CC(C)(C)C)CC(C)(C)C (stereo not given)
inactive: RPMI-8226 leukemia 76.4% | OVCAR-8 ovarian 89.8% | OVCAR-5 ovarian 90.4% | OVCAR-4 ovarian 98.2% | SK-OV-3 ovarian 96.4% | IGROV1 ovarian 81.7% | OVCAR-3 ovarian 73.3% | HS 578T breast 112% | NCI/ADR-RES ovarian 98.3%
active: SR leukemia 5.62%

CC[N+](C)(C)N
inactive: SR leukemia 93.8% | RPMI-8226 leukemia 101% | OVCAR-8 ovarian 98.3% | OVCAR-5 ovarian 111% | OVCAR-4 ovarian 102% | SK-OV-3 ovarian 109% | IGROV1 ovarian 111% | OVCAR-3 ovarian 114% | HS 578T breast 108% | NCI/ADR-RES ovarian 109%

O=C1CCNC1
inactive: SR leukemia 106% | RPMI-8226 leukemia 102% | OVCAR-8 ovarian 100% | OVCAR-5 ovarian 105% | OVCAR-4 ovarian 97.8% | SK-OV-3 ovarian 107% | IGROV1 ovarian 118% | OVCAR-3 ovarian 109% | HS 578T breast 114% | NCI/ADR-RES ovarian 110%

CC(C)OC(=O)Nn1cnc2ccccc21
inactive: RPMI-8226 leukemia 98.6% | OVCAR-8 ovarian 111% | OVCAR-5 ovarian 96.7% | OVCAR-4 ovarian 126% | SK-OV-3 ovarian 114% | IGROV1 ovarian 23.8% | OVCAR-3 ovarian 111% | HS 578T breast 114% | NCI/ADR-RES ovarian 110%
active: SR leukemia -48%

CCCCCCCCCC[N+](C)(C)C
active: RPMI-8226 leukemia 1.86% | OVCAR-5 ovarian 9.16% | IGROV1 ovarian -37.8% | OVCAR-3 ovarian 5.8%
inactive: SR leukemia 20.2% | OVCAR-8 ovarian 18.3% | OVCAR-4 ovarian 23% | SK-OV-3 ovarian 56.2% | HS 578T breast 26.5% | NCI/ADR-RES ovarian 94.4%

O=Nc1ccc(O)c2ccccc12
inactive: SR leukemia 11.5% | SK-OV-3 ovarian 99.9% | HS 578T breast 53.2%
active: RPMI-8226 leukemia -12.1% | OVCAR-8 ovarian 7.56% | OVCAR-5 ovarian 1.31% | OVCAR-4 ovarian -96.5% | IGROV1 ovarian 2.08% | OVCAR-3 ovarian -6.85% | NCI/ADR-RES ovarian -0.605%

CCCCCCCCCCCC(=O)OC(C)C(=O)Nc1ccccc1 (stereo not given)
inactive: SR leukemia 86.1% | RPMI-8226 leukemia 99.8% | OVCAR-8 ovarian 95.4% | OVCAR-5 ovarian 95.2% | OVCAR-4 ovarian 105% | SK-OV-3 ovarian 97.6% | IGROV1 ovarian 103% | OVCAR-3 ovarian 102% | HS 578T breast 94.3% | NCI/ADR-RES ovarian 100%

CN(C)CCOC(=O)C(C)(C)C
inactive: SR leukemia 99.5% | RPMI-8226 leukemia 106% | OVCAR-8 ovarian 99.7% | OVCAR-5 ovarian 103% | OVCAR-4 ovarian 111% | SK-OV-3 ovarian 112% | IGROV1 ovarian 106% | OVCAR-3 ovarian 111% | HS 578T breast 105% | NCI/ADR-RES ovarian 110%

COc1cc2ncnc(-n3ncc4cc(NC(=O)Nc5ccc(Cl)c(C)c5)ccc43)c2cc1OC
inactive: SR leukemia 71.5% | RPMI-8226 leukemia 96.8% | OVCAR-8 ovarian 110% | OVCAR-5 ovarian 109% | OVCAR-4 ovarian 98.3% | SK-OV-3 ovarian 119% | IGROV1 ovarian 96.2% | OVCAR-3 ovarian 107% | HS 578T breast 75.9% | NCI/ADR-RES ovarian 98.7%

COc1ccc(-c2cn3ccnc3c(-c3ccc4ncn(C5CCCCC5)c4c3)n2)cc1
active: SR leukemia 8.27% | RPMI-8226 leukemia 4.37% | OVCAR-3 ovarian -26.5%
inactive: OVCAR-8 ovarian 28.8% | OVCAR-5 ovarian 41.2% | OVCAR-4 ovarian 53.4% | SK-OV-3 ovarian 25.7% | IGROV1 ovarian 46.6% | HS 578T breast 20% | NCI/ADR-RES ovarian 12.8%

CC(=O)OC1CC2C3CCC4C[C@@H](NC(=O)C=C(C)C)CC[C@]4(C)C3CC[C@]2(C)[C@H]1C(C)N(C)C (stereo not given in full)
active: SR leukemia -21% | OVCAR-4 ovarian -8.18% | OVCAR-3 ovarian -4.96% | HS 578T breast 0.863%
inactive: RPMI-8226 leukemia 13.9% | OVCAR-8 ovarian 45.1% | OVCAR-5 ovarian 58.9% | SK-OV-3 ovarian 25.8% | IGROV1 ovarian 33.6% | NCI/ADR-RES ovarian 41.7%

COC(=O)c1ccc(C(=Nc2ccc(N(C)C(=O)CN3CCN(C)CC3)cc2)c2c(O)[nH]c3ccc(C(=O)OC)cc23)cc1
inactive: RPMI-8226 leukemia 15.1% | OVCAR-8 ovarian 30.7% | OVCAR-5 ovarian 69.7% | OVCAR-4 ovarian 38.3% | OVCAR-3 ovarian 28.3% | NCI/ADR-RES ovarian 107%
active: SR leukemia 2.08% | SK-OV-3 ovarian 0.753% | IGROV1 ovarian 5.1% | HS 578T breast 8.61%

COc1cccc(NC(=O)NCCNc2nccc(-c3c(-c4ccc(F)cc4)nc4sccn34)n2)c1
inactive: SR leukemia 88.3% | RPMI-8226 leukemia 82.2% | OVCAR-8 ovarian 65.5% | OVCAR-5 ovarian 87% | OVCAR-4 ovarian 96% | SK-OV-3 ovarian 77.9% | IGROV1 ovarian 60.5% | OVCAR-3 ovarian 90.4% | HS 578T breast 110% | NCI/ADR-RES ovarian 91.2%

Nc1nc2c(c3cnccc13)C(c1ccc(Cl)c(Cl)c1)Cc1cnccc1-2 (stereo not given)
active: SR leukemia 5.08% | RPMI-8226 leukemia -5.48% | OVCAR-8 ovarian 9.87% | OVCAR-5 ovarian -1.65% | SK-OV-3 ovarian 2.34% | IGROV1 ovarian 7.84% | OVCAR-3 ovarian -44.8% | HS 578T breast 9.27% | NCI/ADR-RES ovarian -13.2%
inactive: OVCAR-4 ovarian 14.7%

CCCCN(CCCC)CC(O)CN(CC)CC (stereo not given)
inactive: SR leukemia 97% | RPMI-8226 leukemia 97.4% | OVCAR-8 ovarian 104% | OVCAR-5 ovarian 95.3% | OVCAR-4 ovarian 97% | SK-OV-3 ovarian 99% | IGROV1 ovarian 100% | OVCAR-3 ovarian 113% | HS 578T breast 120% | NCI/ADR-RES ovarian 105%
